Screens: PubChem BioAssay, National Center for Advancing Translational Sciences (NCATS)
Sampled rows, rich in hits. Any-hit rate of the full collection: about 8%.
SW480 rereplic: inducers of DNA re-replication in SW480 colon cancer cells. SW480 DNA re-replication, Hoechst DNA content imaging, 48 h. AID 624297. actives 1.8% (n = 340,000). Potency, µM (series often up to 46.1 µM), without a hit: at the highest dose re-replication activation, most hits filed as activators; also: % of control where 0% means no effect; nearly all actives have a fitted effect of over 55% in size
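Quantitative HTS format with DMSO vehicle controls; 48 hr drug incubation at 37 C, then 40 min Hoechst staining and scanning imager measurement at 405 nm excitation.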
KB-3-1 cytotox: kills parental KB-3-1 adenocarcinoma cells; KB-3-1 viability, CellTiter-Glo ATP luminescence, 72 h; actives 1.4% (n = 400,000); Potency, µM (top dose mostly 46.1 µM), actives largely listed as cytotoxic; AID 1347075; also: % is scaled to controls: 0 for no effect and ±100 for the full control effect; nearly all actives have a fitted effect of over 60% in size
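Viability of parental KB-3-1 cells, measured by CellTiter-Glo luminescence, followed a 72 h incubation at 37 °C with pinned compounds in phenol-red-free DMEM containing 10% FBS.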
HT1080NT lethal: kills 2HG-producing HT-1080-NT fibrosarcoma cells; HT-1080-NT fibrosarcoma viability, CellTiter-Glo ATP luminescence, 48 h; Potency, µM (highest dose often 46.1 µM), for the others: at the highest dose activity, negative = less viability, most hits filed as cytotoxic; actives 1.6% (n = 360,000);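 also: NT is the 2HG producing partner of a matched IDH1 knockdown line; 0% = DMSO-treated cells and -100% = media-only wells without cells; nearly all actives have a fitted effect of over 55% in size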
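Viability of the 2HG-overproducing fibrosarcoma line after 48 hours of compound exposure at 37 degrees C was determined by luminescence with CellTiter-Glo, and concentration-effect curves were then fitted and categorized.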
KB-V1 cytotox: kills drug-selected multidrug resistant KB-V1 cells. KB-V1 MDR cells viability, CellTiter-Glo, 72 h. Potency, µM (highest dose often 46.1 µM), actives largely listed as cytotoxic. actives 3.4% (n = 400,000). AID 1347076; also: % is scaled to controls: 0 for no effect and ±100 for the full control effect; nearly all actives have a fitted effect of over 60% in size
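KB-V1 MDR subline cells in DMEM (phenol-red free, 10% FBS) exposed to compounds in qHTS concentration series for 72 h at 37 degrees C. Viability read by CellTiter-Glo luminescence; concentration-effect curves fitted after normalization and correction.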
MCF10A rereplic: inducers of DNA re-replication in MCF 10A breast cells; AID 624296; MCF 10A DNA re-replication, Hoechst nuclear intensity, 48 h; actives 2.9% (n = 350,000); Potency, µM (series often up to 46.1 µM), inactives show at the highest dose activity, positive = re-replication, usual class: activators; also: % of control where 0% means no effect; nearly all actives have a fitted effect of over 50% in size
HT1080 IDH1KD tx: HT-1080 IDH1 knockdown cell toxicity (counter line). HT-1080 IDH1 knockdown viability, ATP luminescence, 48 h. Potency, µM (titrated, usually from 46.1 µM), inactives show at the highest dose activity, negative = toxicity, hits mostly cytotoxic. actives 2% (n = 360,000). AID 686971;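 also: 0% = DMSO wells and -100% = cell-free medium wells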
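IDH1KD HT-1080 cells, 750/well, RPMI + 5% FBS; compound pinned after 2 h settling; 48 h, 37 °C; CellTiter-Glo luminescence; % activity normalised to DMSO and no-cell wells; curves fitted, classed by r2 and efficacy.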
The depositor's hits bear a star; i = inactive; ? = inconclusive; · = not tested or not shown; [ ] = another dose, or the depositor's remark. Calls follow the shape of the dose curve; as a rule, active = well fitted curve in the direction sought with a large enough effect; inconclusive = small, poorly fitted or top-dose-only effect, or another doubt; inactive = no such curve, though single readings can be large; an effect the other way counts as inactive or inconclusive. Potency is read from the fitted curve at half-maximal effect.

SMILES	SW480 rereplic	KB-3-1 cytotox	HT1080NT lethal	KB-V1 cytotox	MCF10A rereplic	HT1080 IDH1KD tx
N#Cc1cccnc1N1CCN(C(=O)c2[nH]c(C(F)(F)F)nc2-c2ccccc2)CC1	·	i	21%	i	·	21%
COc1cc(OC)c(/C=C/c2cc3c4ccccc4ccc3[n+](C)c2)c(OC)c1	·	8.2µM*	·	i	·	·
Cc1ccc(C(=O)OCC(=O)NCc2cccs2)cc1C	-3%	i	-1%	?	1%	-10%
COc1cccc(C(=O)/C(C#N)=N/Nc2cccc(-c3ccnc(C)n3)c2)c1	-2%	?	26µM*	?	9%	-28%
Cc1nn(Cc2ccccc2)c(C)c1NC(=O)c1ccc([N+](=O)[O-])cc1[N+](=O)[O-]	16µM*	i	-7%	?	-41%	-2%
O=C(/C=C/c1c[nH]c2ccccc12)c1ccccc1	18µM*	i	1%	i	?	-16%
Cc1ccc(-c2nnn3c2nc(NC2CCC(C)CC2)c2ccccc23)cc1 (configuration not stated)	·	i	·	i	·	·
COc1cccc(OC)c1OCCCCCCN1CCN(C)CC1	0%	i	14%	i	12%	5%
COC(=O)c1ccc(S(=O)(=O)N2CCN(C)CC2)n1C	-1%	i	-1%	i	-5%	9%
O=C(N/N=C/c1cccs1)c1ccc2ncccc2c1	1%	i	-5%	i	0%	-21%
CCOC(=O)c1[nH]c2ccc(F)cc2c1NC(=O)C(C)N1CCc2cc(OC)c(OC)cc2C1 (configuration not stated)	16µM*	16µM*	?	?	7.3µM*	16µM*
O=C(Nc1ccc(C(F)(F)F)cc1)c1ccccc1Br	5%	i	-3%	i	0%	-16%
CN(C)S(=O)(=O)c1ccc(C(=O)/C=C/c2cccnc2)cc1	21µM*	i	-2%	?	16µM*	-17%
CC(C)OC(=O)/C(=C/c1ccc(Br)cc1)NC(=O)c1ccco1	-61%	i	-2%	16µM*	3%	-2%
FC(F)(F)c1cc(Cl)c2nc(-c3ccc(Cl)cc3)c(Cc3ccsc3)n2c1	·	12µM*	-4%	i	·	-6%
COc1ccc(-c2noc(C3CCCN(C(=O)c4c(F)cccc4F)C3)n2)cc1OC (configuration not stated)	0%	i	3%	i	-1%	3%
CC1CN(C(=O)CCC(=O)NCc2ccccc2)c2cc(Cl)ccc2O1 (configuration not stated)	-6%	i	1%	?	6%	-10%
C=CCC[C@H](Cc1ccc(F)cc1)C(=O)OC[C@@H](Cc1c[nH]c2ccccc12)NC(=O)[C@@H](CC=C)CC(=O)N[C@@H](CO)Cc1ccccc1	?	?	?	i	18µM*	?
O=C1CCC(C(=O)OCC(=O)N2N=C3/C(=C/c4ccccc4)CCCC3C2c2ccccc2)N1 (configuration not stated)	-2%	21µM*	2%	?	23%	-12%
NC(=O)C1CCN(c2oc(-c3cccs3)nc2S(=O)(=O)c2ccc(Cl)cc2)CC1	-1%	i	2%	i	5%	-14%
COc1cccc(NC(=O)Nc2c(C)n(C)n(-c3ccccc3)c2=O)c1	7%	i	21%	i	6%	18%
O=C(Cc1csc(Nc2nc(=S)[nH]c3ccccc23)n1)NCc1cccc(Cl)c1	-6%	i	-13%	?	?	?
COc1nc(NC(C)(C)C)nc(Oc2ccc(=O)n(-c3ccccc3)n2)n1	-1%	i	1%	21µM*	11%	-10%
